Key:
Test in all cases: PBM binding z-score (relative to random genomic background probes); higher = stronger binding; sequences stand for … in GC…GCGATTGACAGCGTAGAATGAAGG
[1] = tested on: PPARg:RXRa DBDmut IVT, anti-RXR (DBD mutation: RXRa K156A/R161A, NR concentration 270 nM, RXRa partner concentration 90 nM)
How it was run: (§1)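 Scanned fluorescence from custom Agilent 4×180K protein-binding microarrays was regression-normalized. Binding z-scores use random background probes as reference. Ligand-free nuclear receptor dimers were incubated on the arrays for 1 h and detected with antibodies against each partner (one per run).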

[2] = tested on: PPARg:RXRa IVT, anti-PPARg (NR concentration 270 nM, RXRa partner concentration 90 nM)
How it was run: as §1

[3] = tested on: PPARg DBDmut:RXRa IVT, anti-PPARg (DBD mutation: PPARg1 K132A/R137A, NR concentration 270 nM, RXRa partner concentration 90 nM)
How it was run: as §1

[4] = tested on: PPARg DBDmut IVT, anti-PPARg (DBD mutation: PPARg1 K132A/R137A, NR concentration 270 nM)
How it was run: as §1

[5] = tested on: PPARg homodimer (NR concentration 180 nM)
How it was run: as §1

[6] = tested on: PXR:RXRa (NR concentration 270 nM, RXRa partner concentration 90 nM)
How it was run: as §1

[7] = tested on: PXR homodimer (NR concentration 270 nM)
How it was run: as §1

[8] = tested on: RARa:RXR (NR concentration 270 nM, RXRa partner concentration 90 nM)
How it was run: as §1

[9] = tested on: RARa homodimer (NR concentration 270 nM)
How it was run: as §1

[10] = tested on: RARb:RXRa (NR concentration 270 nM, RXRa partner concentration 90 nM)
How it was run: as §1

| Sequence | PBM binding z-score [1] | PBM binding z-score [2] | PBM binding z-score [3] | PBM binding z-score [4] | PBM binding z-score [5] | PBM binding z-score [6] | PBM binding z-score [7] | PBM binding z-score [8] | PBM binding z-score [9] | PBM binding z-score [10] |
| --- | --- | --- | --- | --- | --- | --- | --- | --- | --- | --- |
| TCTGCTAGGTCAACGATGGACAGCTAATCTGCTA | 3.88 | 4.29 | 1.56 | 0.358 | 1.08 | 1.32 | -0.751 | 2.01 | -0.131 | 3.97 |
| CCGACTGGGCCATCAGGTCATTGATATCAACGTT | 3.07 | 3.51 | -1.33 | -0.437 | 0.811 | 1.47 | 0.46 | 1.85 | -0.257 | 2.04 |
| TCTAGCAGGCCAGCGGGTCACTCAAGAGGTACGG | 0.972 | 1.03 | -0.284 | -0.723 | 0.406 | 1.12 | -0.865 | 1.81 | -0.465 | 1.81 |
| TCTTGTAGATCAAAGTTTAAGAAAGCCGAAGCCT | 2.31 | 1.66 | 0.921 | 0.574 | 0.293 | 0.685 | 0.403 | 0.864 | 0.333 | 0.69 |
| ATATGTAGGTTATCGGGTCCTTCAGTTTGCGCAT | 6.92 | 6.98 | 2.02 | 2.6 | 1.69 | 0.963 | 0.468 | 0.74 | 0.677 | 0.829 |
| AGAATGAGGTTGCCAAAGATCAGGGAAACGCTTG | -0.0771 | -0.145 | -0.469 | -0.747 | -0.291 | 0.0324 | -0.465 | 0.398 | -0.509 | 0.286 |
| CGAACTAGGTCATTGATAGGACAGTGAATAGTAA | 7.92 | 8.26 | 4.2 | 1.01 | 1.71 | 1.43 | 0.351 | 1.93 | 0.346 | 3.4 |
| TATACAGGGTCAAAGGCCAGAGTTCGAATGTCGA | 2.55 | 4.54 | 1.63 | 2 | 3.99 | 5.44 | 2.54 | 6.63 | 1.14 | 4.53 |
| TGTTGTAGATCAGCAGGTTAAGAAAGCTGGCCAA | -1.12 | -0.254 | -0.00533 | -1.02 | -0.701 | -0.454 | -0.604 | -0.71 | -0.587 | -0.157 |
| CGTCCAAGGTCAAGGTTAGTGAAAGAGACTCGAA | 3.18 | 3.79 | 0.923 | 0.146 | 2.5 | 3.81 | 0.691 | 4.34 | 0.992 | 5.07 |
| GCTGCTATGTCAGGTTGGTCAGCTAACGGGTACG | 0.218 | -0.36 | -0.641 | -1.12 | -0.452 | -0.319 | -0.426 | -0.149 | -0.632 | 0.458 |
| TCTTGTAGATCAACATGAGGTTAAGAAAGATCGA | 1.66 | 1.07 | 1.29 | 1.12 | -0.107 | 1.22 | -0.155 | 1.53 | 0.226 | 0.619 |
| CGTCCAATGTCAAAGGTCAGTGAAGAGATGACGG | 0.671 | 3.16 | 0.777 | 0.834 | 4.53 | 4.53 | 0.54 | 6.27 | 2 | 4.36 |
| AGTCAAAGCTCACTAGGTAACGTAAGATTCAGCT | 1.92 | 2.79 | 0.267 | -0.313 | -0.462 | -0.363 | -0.294 | -0.364 | -0.0387 | -0.0625 |
| ATCTCTAGGTAAAAGTTCAGTAAATCCCGAGGAT | 1.87 | 3.76 | 1.75 | 1.54 | 1.88 | 1.8 | 1.71 | 1.47 | 1.92 | 2.41 |
| AATACAGGGTCATCGTAGGCCAGAGAACGCACAG | 3.24 | 4.03 | 1.71 | 1.62 | 2.96 | 5.14 | 0.451 | 5.41 | 1.51 | 4.56 |
| TCATATAGGTAAAGGTTAAAGTCGAACGATATGA | 3.98 | 4.07 | 1.37 | 1.86 | 1.53 | 2.1 | 0.481 | 3.21 | 1.26 | 2.67 |
| TCATATAGGTAATACAGGTGAAAATCGGCATCTA | 3.9 | 3.09 | 1.52 | 1.47 | 1.22 | 0.9 | 0.486 | 1.46 | 1.89 | 0.59 |
| TTACCAAGGTGAGCTGAGGTCGTCGATCCAACTC | 0.887 | 2.1 | -0.228 | -0.875 | -0.188 | 3.92 | 0.167 | 1.43 | -0.863 | 1.8 |
| ATATGTAGGTTAGCTGGGGTCATCCAGACTAGGC | 6.84 | 6.06 | 1.71 | 0.818 | 2.58 | 6.14 | 1.99 | 5.79 | 1.43 | 3.34 |
| GCTTGTGGATCAAGGTTAAGAAAGACTAAGCTAA | 0.991 | 1.19 | -0.0361 | 0.0112 | 0.339 | 0.429 | -0.166 | 0.735 | -0.249 | 0.702 |
| TCTGCTAGGTCAACGATGGTCAGCCAATCTGCTA | 4.18 | 4.29 | 0.0146 | -0.247 | 1.87 | 1.6 | -0.979 | 2.02 | -0.83 | 4.26 |
| ATCTCTAGGTAAGACTCAGTCCAGTGAAGAACGC | 1.91 | 1.22 | -0.449 | 2 | 0.717 | -0.0905 | 0.481 | -0.0301 | 0.973 | 0.0795 |
| GATACCGGGTCAGCTAGAGGCCAGAGTATGGAAA | 0.693 | 2.49 | -0.62 | -0.769 | 1.94 | 2.41 | -0.56 | 3.53 | -0.152 | 3.28 |
